In PubChem BioAssay (Tox21):
The source made the active and inactive calls. Calls follow the shape of the full dose curve.

Target: Estrogen receptor (Homo sapiens) (UniProt P03372)
Test: qHTS assay to identify small molecule agonists of the estrogen receptor alpha (ER-alpha) signaling pathway in the presence of an antagonist (AID 1259383); also: top concentration of the series differs between compounds; nearly all actives have a fitted effect of over 15% in size
Conditions: VM7Luc4E2 cells, ERE-luciferase, +ICI-182,780, 22 h; series mostly up to 92.4 µM; activation: at the top concentration
Description: National Center for Advancing Translational Sciences [NCATS] NIH Chemical Genomics Center [NCGC] U.S. Environmental Protection Agency [EPA] National Institutes of Environmental Health Sciences [NIEHS] National Toxicology Program [NTP] Assay overview: Estrogen receptor (ER), a member of nuclear hormone receptor plays an important role in development, metabolic homeostasis and reproduction. Two subtypes of ER, ER-alpha and ER-beta, have similar expression patterns with some uniqueness in both types. Endocrine disrupting chemicals (EDCs) and their interactions with steroid hormone receptors like ER causes disruption of normal endocrine function. Therefore, it is important to understand the effect of environmental chemicals in ER signaling pathway. For identifying ER agonists, VM7Luc4E2 cell line has been used in the current assay. VM7Luc4E2 cell line (provided by Denison MS, University of California) endogenously expresses full-length ER-alpha and is stably transfected with a plasmid containing four estrogen responsive elements (ERE) upstream of a luciferase reporter gene. This current screening for measuring luciferase reporter gene activity using VM7Luc4E2 cells against Tox21 10K library collection is a confirmation study on agonist mode screening in presence of ER-antagonist (ICI-182,780) at 10.0nM final concentration.
Assay Protocol Summary: VM7Luc4E2 cells were cultured in phenol red free assay medium containing 10% charcoal stripped FBS for 5 days prior to the assay. The cells were dispensed at 4,000 cells in 4uL of assay medium per well into white wall/solid-bottom 1536-well plates (Corning Life Sciences, Corning, NY) using a Multidrop Combi (Thermo Fisher Scientific Inc., Waltham, MA) dispenser. After the assay plates were incubated at 37C and 5% CO2 for 24hr, 1uL of 10.0nM (final concentration) ICI-182,780 or assay buffer was added using two separate tips of Flying Reagent Dispenser (FRD, Aurora Discovery, San Diego, CA). Then 23nL of compounds dissolved in DMSO at 15 concentrations and positive controls or DMSO only was transferred to the assay plates by a Pintool station (Wako, San Diego, CA). The assay plates were incubated at 37C and 5% CO2 for 22hr. For luciferase read, 4uL/well ONE-Glo reagent (Promega Corporation, Madison, WI) was added to each well using FRD and after 30min incubation at room temperature, luminescence signal was measured on ViewLux plate reader (PerkinElmer, Shelton, CT).
% is scaled to controls: 0 for no effect and ±100 for the full control effect.

Sequence of Estrogen receptor (Homo sapiens) (P03372 whole entry, looked up): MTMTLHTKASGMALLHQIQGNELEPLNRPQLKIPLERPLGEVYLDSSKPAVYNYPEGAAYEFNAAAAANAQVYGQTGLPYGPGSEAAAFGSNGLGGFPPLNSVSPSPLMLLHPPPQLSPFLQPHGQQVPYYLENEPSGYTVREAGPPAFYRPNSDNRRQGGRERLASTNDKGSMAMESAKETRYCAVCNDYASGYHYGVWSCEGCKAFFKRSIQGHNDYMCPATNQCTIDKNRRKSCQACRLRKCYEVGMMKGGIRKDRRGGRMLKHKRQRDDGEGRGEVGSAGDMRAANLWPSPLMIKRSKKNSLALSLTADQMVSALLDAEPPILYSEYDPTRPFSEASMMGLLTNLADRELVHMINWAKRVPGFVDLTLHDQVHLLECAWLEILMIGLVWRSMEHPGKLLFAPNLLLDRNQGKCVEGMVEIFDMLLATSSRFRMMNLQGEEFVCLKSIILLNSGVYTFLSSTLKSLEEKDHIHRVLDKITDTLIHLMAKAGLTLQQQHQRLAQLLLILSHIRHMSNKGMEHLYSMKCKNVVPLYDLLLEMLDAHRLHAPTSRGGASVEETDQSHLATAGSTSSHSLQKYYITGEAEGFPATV

SMILES | activation
CCN(CC)CC | -1.35% (inactive)
CC(=O)Nc1ccc(S(=O)(=O)Nc2cc(C)on2)cc1 | 0.434% [at 42.5 µM] (inactive)
CCOC(=O)CC | -2.93% (inactive)
O=C(O)CCCCCCCCCC(=O)O | -2.07% (inactive)
CCCCOCCCC | -1.46% (inactive)
Cc1ccc2cccnc2c1 | -0.161% (inactive)
COCc1nnc(-c2ccc[n+]([O-])c2)n1-c1c(Cl)c(Cl)cc2[nH]c(=O)c(=O)[nH]c12 | 0.505% (inactive)
N#Cc1ccccc1C#N | 0.157% (inactive)
CN1C(CCl)Nc2cc(Cl)c(S(N)(=O)=O)cc2S1(=O)=O (stereo not given) | -0.064% [at 42.5 µM] (inactive)
COc1cc(OC)cc(OC)c1 | -0.0251% [at 42.5 µM] (inactive)
O=Cc1ccc(C(=O)O)cc1 | -1.42% (inactive)
CCCCC(O)/C=C(C)/C=C/C=C/C(=O)N1CCCC1=O (stereo not given) | 0.409% [at 42.5 µM] (inactive)
CCC(=O)OCCOc1ccccc1 | -1.02% (inactive)
CC(C)(C)C(=O)CCc1ccc(Cl)cc1 | -0.194% (inactive)
CCCCS | 0.0471% (inactive)
NCC1CCC(C(=O)Oc2ccc(CCC(=O)O)cc2)CC1 (stereo not given) | -9.32% [at 42.5 µM] (inactive)
COC(=O)/C=C(\C)CCC=C(C)C | -1.57% (inactive)
CC(=O)OCC(=O)[C@@]1(O)CC[C@H]2[C@@H]3CCC4=CC(=O)C=C[C@]4(C)[C@H]3[C@@H](O)C[C@@]21C | 0.471% [at 42.5 µM] (inactive)
C/C(=N\O)c1ccc(OCC(=O)N2CCCCC2)cc1 | 11.3% [at 42.5 µM] (inactive)
C=CC(C)(CCC=C(C)C)OC(=O)C(C)C (stereo not given) | -0.111% (inactive)

SMILES | activation
CC(C)(C)C(=O)NCCCC(=O)O | 0.192% [at 42.5 µM] (inactive)
Cc1cc2c(cc1CC(=O)c1sccc1S(=O)(=O)Nc1onc(C)c1Cl)OCO2 | -0.405% [at 42.5 µM] (inactive)
C=CCn1cc[n+](C)c1 | -0.478% (inactive)
CC/C=C\CCCCCCCCCCOC(C)=O | 0.652% (inactive)
CC(=O)OC1CCC(C(C)(C)C)CC1 (stereo not given) | 0.23% (inactive)
Cc1ccc(Br)cc1 | 0.0749% (inactive)
CCOC(=O)COc1ccc2c(C)c(CCN(CC)CC)c(=O)oc2c1Cl | 0.623% [at 42.5 µM] (inactive)
CC(=O)SC[C@@H](C)C(=O)N1CCC[C@H]1C(=O)N[C@@H](Cc1ccccc1)C(=O)O | -0.636% [at 42.5 µM] (inactive)
O=C(OOC(=O)c1ccccc1)c1ccccc1 | 0.0973% [at 42.5 µM] (inactive)
C/C=C(\C)C(=O)OC/C=C(\C)CCC=C(C)C | -0.946% (inactive)
CCOC(=O)c1ccc(N(C)C)cc1 | 12% (inactive)
CCCCCCCOC(C)=O | 1.7% (inactive)
C=COCCCCO | -0.0291% (inactive)
Cc1nc2ccc(Cl)cc2[nH]1 | 3.1% (inactive)
CC/C=C/CCCCCCCCCCOC(C)=O | 0.105% (inactive)
CN(C)c1cc(NC(=O)CNC(C)(C)C)c(O)c2c1C[C@H]1C[C@H]3[C@H](N(C)C)C(=O)C(C(N)=O)=C(O)[C@@]3(O)C(=O)C1=C2O | -1.12% [at 42.5 µM] (inactive)
CC(C)(O)c1ccc(C(C)(C)O)cc1 | 0.0563% (inactive)
O=S(=O)(O)c1ccc(Cl)cc1 | -0.413% (inactive)
CC(O)C(CO)C(C)O (stereo not given) | -0.711% (inactive)
CCCCC(CC)CCC(CC(C)C)OS(=O)(=O)O (stereo not given) | -0.335% (inactive)
